# Screening data deposited in PubChem BioAssay by Broad Institute.
# The list is a sample of the results.
# aSyn 5UTR act – Activators via SNCA 5'UTR binding, MLPCN | activity score, % (tested at 7.5 µM), hits read low | 7.1% of 300,000 active | alpha-synuclein 5'UTR reporter, activators screen; in the data active = activity score below about -60%
# * marks the source's active call; other numbers are inactive results; + = active, no number.
SMILES,aSyn 5UTR act
Cc1cccc(N(C)S(=O)(=O)c2ccc(-c3cnc(C4CC4)o3)cc2)c1,97
Cc1cc(O)ccc1N/C=C(\C#N)c1nc2ccccc2o1,-141*
CC(=O)c1cccc(NC(=O)c2cc(-c3ccc(C)cc3)on2)c1,-137*
CCC(C)(C)n1nnnc1C(c1ccc2ncccc2c1)N1CCN(c2nc3ccccc3s2)CC1 (stereo not drawn),54
CC(=O)Nc1ccc(-c2csc(Nc3ccc(Cl)cn3)n2)cc1,-127*
CC(=O)Nc1cccc(C(=O)N/N=C/c2ccc(F)cc2)c1,-115*
CN(C)CCCN(C(=O)c1ccc2c(c1)OCCO2)c1nc2ccc(Cl)cc2s1,-133*
N#C/C(=N\Nc1ccc(Br)cc1)C(=N)N1CCOCC1,-123*
CCOc1cc(CNc2ccc3c(c2)CCC3)ccc1OC,-163*
Cc1ccc(NC(=O)N2CCCCCC2)cc1C,-90*
COc1ccc(-c2nc(C#N)c(NCC3CCCO3)o2)cc1OC (stereo not drawn),-74*
Cc1ccc2c(Cl)c(C(=O)Nc3cc(C)on3)sc2c1,-122*
CCC1(COC(=O)Nc2cccc(Cl)c2)COC1,-93*
CC(=O)c1cc(C#N)c(SCc2ccccc2)nc1C,-85*
CC(Cc1cccs1)NC(=O)Nc1ccc(Cl)cc1 (stereo not drawn),-221*
O=C(NC(=S)Nc1ccccc1F)c1ccc(Br)o1,-66*
Cc1ccnc(Nc2nc(-c3ccc(F)cc3)cs2)c1,-162*
COc1cc(/C=C2/SC(=S)N(CC3CCCO3)C2=O)ccc1O (stereo not drawn),-95*
CN(C)C(=O)N1CCCC(C(=O)NCCc2ccccc2)C1 (stereo not drawn),-91*
COCC(C)NC(=O)CCc1nnc(C2(c3ccc(Cl)cc3)CCC2)o1 (stereo not drawn),-81*
CCOc1ccc2nc(SCC(=O)c3cccs3)sc2c1,-122*
Cc1nc(SCc2cccc(C(=O)O)c2)nc2c1CCCC2,59
CCCN1CCC(=O)N([C@H](CSc2ccc(C)cc2)CC(C)C)CC1,-175*
Cc1ccc2oc(-c3ccc(NC(=O)c4ccc5c(c4)OCO5)cc3)nc2c1,-105*
Cc1ccnc(NC(=O)/C=C/c2cccs2)c1,-77*
SMILES,aSyn 5UTR act
Cc1ccc(C2=N/C(=C\N3CCCCC3)C(=O)O2)cc1,-105*
CCN(CC1CCCO1)C(=O)c1cc(COc2cc(C)c(Cl)c(C)c2)on1 (stereo not drawn),-129*
Cc1ccc2oc(-c3cccc(NC(=O)C4CCCO4)c3)nc2c1 (stereo not drawn),-181*
O=C(COc1ncnc2ccccc12)c1ccc2c(c1)OCCO2,-88*
Cc1nn(C)c(C(=O)NNC(=S)Nc2ccc(Cl)cc2)c1[N+](=O)[O-],-71*
CSc1ccccc1NC(=O)c1cc2ncc(Br)cn2n1,-182*
CCOC(=O)c1cc(-c2ccccc2)sc1N,-94*
CC(=O)c1ccc(NC(=O)c2noc3c2CCCCC3)cc1,-87*
CC(C)OC(=O)c1ccc(NC(=O)c2ccco2)cc1,-140*
COc1nc(C)ccc1-c1noc(-c2ccco2)n1,-124*
Cc1nc2ccccc2c(=O)n1NC(=O)/C=C/c1ccccc1Cl,-138*
O=C(CCCN1C(=O)S/C(=C\c2ccccc2)C1=O)NNC(=O)c1ccccc1O,83
Cc1ccc(C(=O)NC(C)C2CC3CCC2C3)c(C)c1 (stereo not drawn),-102*
COc1ccc(-c2csc(Nc3ccccc3)[n+]2Cc2ccccc2)cc1,-95*
Cc1cc(NCc2ccccn2)nc2ccccc12,-87*
Cc1nn(-c2ccc(N3CCCCC3)nn2)c(C)c1CCC(=O)Nc1ccc(F)cc1,-90*
COC(=O)C(Cc1ccc(OC(=O)c2ccc(Cl)cc2)cc1)N1Cc2ccccc2C1=O (stereo not drawn),-124*
COC(=O)c1ccc(N2CCN(c3ccccc3)CC2)nc1,-231*
Cc1ccc(NC(=O)c2oc3ccccc3c2C)nc1,-94*
CN1/C(=C/C=C(/C#N)C(N)=O)C(C)(C)c2ccccc21,-146*
O=C(Nc1ccccc1)ON=C1CCCC1,-82*
O=C(COC(=O)c1ccccc1Cl)Nc1nccs1,-91*
CCN(CC)c1ccc(C(=O)Nc2ccccc2)cc1[N+](=O)[O-],-151*
Cc1cccc(OCCOC(=O)c2c(-c3ccccc3)noc2C)c1,-97*
Cc1ccc(C(=O)CNc2ccc(C)c(Cl)c2)cc1,-68*
SMILES,aSyn 5UTR act
COc1ccc(-c2ccc(-c3nnn(CC(=O)N4CCOCC4)n3)cc2)cc1,-166*
COc1ccc2nc(Nc3nc4cc5c(cc4s3)OCO5)sc2c1,-123*
Oc1ccc(/C=N/Nc2ncc(Cl)cc2Cl)cc1,-73*
Cn1cccc1C(=O)C(=O)Nc1ccccc1,-112*
COc1ccc(OS(=O)(=O)Cc2ccccc2)cc1,-103*
COc1ccc(C2c3ccc4ccccc4c3Oc3ncn(CCCN(C)C)c(=N)c32)cc1 (stereo not drawn),90
Cc1ccc(C(=O)Nc2nc(-c3cccnc3)cs2)o1,-101*
Fc1ccc(-n2nnc(-c3cccnc3Cl)n2)cc1,-86*
CCc1ccc(C(=O)NC(=S)Nc2ccc3c(c2)OCCO3)cc1,-128*
O=C(Nc1cccc(C(=O)Nc2ccc(Br)cc2)c1)c1ccccc1,-111*
CS(=O)(=O)N1N=C(c2ccc(Cl)cc2)CC1c1cccs1 (stereo not drawn),-178*
CSc1ccccc1C(=O)Nc1nc2ccccc2[nH]1,-133*
Cc1ccc(-c2nc(-c3ccccc3)no2)c(Cl)c1,95
COc1cc(/C=N/NC(N)=S)cc(Br)c1OCc1ccccc1F,-74*
Cc1coc(C)c1C(=O)Nc1ccc2ccccc2c1,-162*
C/C(=N\Nc1ncc(Cl)cc1Cl)c1ccc2c(c1)OCO2,-79*
Oc1cccc(/C=N/Nc2ccc(Cl)nn2)c1,-171*
CN(C)c1ccc(C2NC(=O)c3ccccc3N2)cc1 (stereo not drawn),-131*
CS(=O)(=O)Nc1ccc(C(=O)NCCc2ccccc2)cc1,-125*
C=CCN(C(=O)c1oc2c(Cl)cc(C)cc2c1C)C1CCS(=O)(=O)C1 (stereo not drawn),-71*
Cc1ccccc1-c1nnc(SCc2ccc(F)cc2)o1,-126*
Clc1ccsc1-c1ccnc(-n2cccc2)n1,-62*
Cc1cccc(NC(=O)Nc2cc(C)on2)c1,-73*
O=C(NC1CC1)C1CCN(c2nc3ccccc3s2)CC1,-86*
c1ccc(-c2nc3ccccc3s2)nc1,-87*
SMILES,aSyn 5UTR act
Cc1ccccc1OCCOc1cccc(/C=N/NC(=O)Cc2nnc(N)s2)c1,-84*
COc1ccc(CC(=O)N2CCC(c3ccccc3)C2)cc1 (stereo not drawn),-65*
Nc1[nH]n2c(=O)cc(-c3ccccc3)nc2c1N=Nc1ccccc1,68
Cc1ccc(/C=N/NC(=O)c2ccccn2)o1,-74*
Cc1cc(N/N=C2/CCCc3ccccc32)nc2ccccc12,-172*
Cc1ccc(N=C2NC(=O)/C(=C\c3cccs3)S2)cc1C,-85*
CCc1cc2c(=O)c(-c3nc(C)cs3)coc2cc1O,-145*
CC(=O)Nc1ccc(Nc2nc(-c3c(C)nc4ccccn34)cs2)cc1,87
O=C1c2ccccc2S(=O)(=O)N1CC1CC(c2ccccc2Cl)=NO1 (stereo not drawn),-81*
Cc1ccsc1C(=O)OCC(=O)Nc1sccc1C(N)=O,-130*
N#C/C(=C\c1cccs1)C(=O)NCC1CCCO1 (stereo not drawn),-66*
O=C(Nc1ccc(-c2nc3ccccc3s2)cc1)C1=COCCO1,94
